High-throughput results: PubChem BioAssay, several laboratories
MEKK2 WT-MEK5 – raises or lowers MEK5 binding to wildtype human MEKK2 PB1 domain; AID 1531; bead flow cytometry, Alexa488-MEK5 binding to MEKK2 WT; actives lie on both sides; binding response (% of control), % at 10 µM; Q9Y2U5; 290,000 tested, 1.1% active; in the data active = binding response below about 67% or above about 130%; inconclusive = no clear call, values can overlap the other calls; inactive = in between
UBC13 polyUb – blocks human UBC13 polyubiquitin chain formation; P61088; inhibition, % at 20 µM; TR-FRET; 330,000 tested, 0.47% active; AID 485273; in the data active = inhibition above about 45%, passing the limit was not always enough; inconclusive = no clear call, values can overlap the other calls
MEKK2mut PB1 HTS – signal of MEK5 binding to mutant human MEKK2 PB1 domain; bead flow cytometry, Alexa488-MEK5 binding to MEKK2 mutant; percent response, % at 10 µM; 290,000 tested, 0.35% active; in the data active = percent response above about 24%, passing the limit was not always enough
MEKK3 PB1 HTS – MEKK3-MEK5 PB1 interaction, increase or decrease; bead-based flow cytometry, Alexa488-MEK5 binding to MEKK3; actives lie on both sides; 0 = blocked by unlabeled MEK5, 100 = vehicle; Q99759; binding response (% of control), % at 10 µM; 290,000 tested, 1.4% active;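 active = binding response more than 3 SD above or below the average of its plate-row segment, actives on both sides; inconclusive = wells at one plate position flagged as instrument error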;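 also: Alexa488 bead fluorescence after subtracting the streptavidin-only scavenger bead signal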
Target sequence (Q99759 whole entry, looked up): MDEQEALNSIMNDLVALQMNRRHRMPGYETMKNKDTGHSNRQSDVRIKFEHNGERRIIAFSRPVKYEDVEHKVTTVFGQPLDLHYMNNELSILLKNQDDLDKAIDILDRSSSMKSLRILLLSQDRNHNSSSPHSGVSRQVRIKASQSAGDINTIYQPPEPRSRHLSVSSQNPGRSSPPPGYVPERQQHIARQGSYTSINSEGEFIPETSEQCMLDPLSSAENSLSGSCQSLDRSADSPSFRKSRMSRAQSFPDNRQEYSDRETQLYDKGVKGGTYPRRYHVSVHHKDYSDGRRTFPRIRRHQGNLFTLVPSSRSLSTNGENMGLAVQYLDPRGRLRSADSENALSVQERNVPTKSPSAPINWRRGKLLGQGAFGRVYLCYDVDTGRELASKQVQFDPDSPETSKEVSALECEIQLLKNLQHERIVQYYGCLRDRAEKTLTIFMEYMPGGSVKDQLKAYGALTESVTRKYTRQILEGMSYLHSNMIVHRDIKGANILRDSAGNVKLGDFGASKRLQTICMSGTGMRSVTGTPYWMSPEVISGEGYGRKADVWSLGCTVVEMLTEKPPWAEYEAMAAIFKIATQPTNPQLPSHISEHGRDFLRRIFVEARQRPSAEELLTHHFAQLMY
Rce1 inhib – inhibitors of yeast Ras-converting enzyme | AID 2563 | Q03530 | 290,000 tested, 0.27% active | yeast membranes, quenched prenylated peptide cleavage fluorescence | calls only;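 active = fall in fluorescence gain of 50% or more versus controls, with final raw signal at or below 3038400; inconclusive = same 50% fall but final raw signal above 3038400; inactive = fall in fluorescence gain under 50%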;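 also: plate controls were neutral control wells for no effect and wells lacking membranes for full effect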
MEKK2wt confirm – raises or lowers MEK5 binding to wildtype human MEKK2, retest; shares compounds with MEKK3 PB1 HTS; bead flow cytometry, Alexa488-MEK5 binding to MEKK2 WT; actives lie on both sides; binding response (% of control), % at 10 µM; 5,900 tested, 2.4% active; in the data active = binding response below about 16% or above about 210%; inactive = in between
MEKK2mut-MEK5 – signal of MEK5 binding to mutant human MEKK2, retest; shares compounds with MEKK3 PB1 HTS; 5,900 tested, 2% active; bead flow cytometry, Alexa488-MEK5 binding to MEKK2 mutant; percent response, % at 10 µM; in the data active = percent response mostly above about 71%, no sharp cut-off; inactive = mostly below about 38%;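 also: higher means compound restores mutant binding toward wildtype level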
MEKK3 confirm – MEKK3-MEK5 PB1 inhibition, single concentration confirmation. shares compounds with MEKK3 PB1 HTS. bead flow cytometry, Alexa488-MEK5 binding to MEKK3; stronger effect = lower value. binding response (% of control), % at 10 µM. 5,900 tested, 1.8% active;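 active = binding response below 72% of control, or above a set upper limit, though filed actives all read lower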;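 also: 100% = DMSO only wells and 0% = binding blocked by excess unlabeled MEK5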
The depositor's hits bear a star; i = inactive; ? = inconclusive; · = no result shown; [ ] = dose if it differs, or a comment. Most compounds without a hit are left out; they make up all but 2.5% or so of the library.

SMILES | MEKK2 WT-MEK5 | UBC13 polyUb | MEKK2mut PB1 HTS | MEKK3 PB1 HTS | Rce1 inhib | MEKK2wt confirm | MEKK2mut-MEK5 | MEKK3 confirm
CC(=O)Nc1cccc2c1C(=O)N(c1cccc(C)c1)C2=O | 84 | -8 | 8 | 73*[inhibitor] | i | 30 | -20 | 53*
COc1ccc(C(CCNCc2ccc(N(C)C)cc2)c2ccccc2OC)cc1 (configuration not stated) | 148* | 21 | 22 | 108 | i | 142 | 18 | 105
CN(C)c1ccc(-c2nnc(-c3ccccc3F)o2)cc1 | 104 | 11 | 26* | 104 | i | 96 | -5 | 99
CSc1nc(C=Nc2ccccc2Cl)c(O)n1Cc1cccc(Cl)c1 | 92 | -10 | -8 | 95 | i | · | · | ·
C=C(C)Cn1c(CCn2c3ccccc3c3ccccc32)n[nH]c1=S | 102 | -12 | 4 | 134* | i | 91 | 1 | 101
CCNc1nc(N2CCCCC2)nc(-n2nnc(C(=O)OCC)c2C)n1 | 61*[inhibitor] | 4 | -12 | 60*[inhibitor] | i | 67 | 0 | 101
COCCNC(=O)c1cc(OC)c(OC)cc1[N+](=O)[O-] | 96 | 3 | -3 | 98 | i | · | · | ·
CC1=NN(c2cccc(C(=O)O)c2)C(=O)/C1=C\C=C\c1ccco1 | 97 | -78 | -3 | 102 | i | · | · | ·
O=C(Cn1nc(C(=O)O)c2ccccc2c1=O)Nc1ccccc1C(F)(F)F | 103 | -2 | -1 | 101 | i | · | · | ·
COc1cccc(C2=CC(c3cc(OC)ccc3OC)n3nnnc3N2)c1 (configuration not stated) | · | -19 | · | · | i | · | · | ·
CCN1CCN(C(c2ccc(C(F)(F)F)cc2)c2ccc3cccnc3c2O)CC1 (configuration not stated) | 164* | -6 | 40* | 115 | i | 166 | 40 | 106
COc1nc(Oc2ccc(=O)[nH]n2)nc(N2CCOCC2)n1 | 98 | 0 | 5 | 102 | i | · | · | ·
O=C(CCSCCC(=O)NCCN1CCOCC1)NCCN1CCOCC1 | 89 | -25 | -4 | 81*[inhibitor] | · | 97 | 1 | 99
Cc1ccc(C(C(=O)NC(C)(C)C)N(Cc2cccnc2)C(=O)C(=O)NC2CCCCC2)o1 (configuration not stated) | 97 | 17 | -3 | 96 | i | · | · | ·
O=S(=O)(Nc1ccc(-c2nnc(SCc3ccc(Cl)cc3)o2)cc1)c1ccccc1 | 115 | -24 | 3 | 131* | i | 94 | -2 | 102
COc1cc2[nH]c(C(=O)NCc3ccccc3)cc2c(OC)c1OC | 106 | 13 | 9 | 108 | i | · | · | ·
CCCCCCCC[n+]1cccc(C(=O)N(CC)CC)c1 | 100 | 0 | -1 | 99 | i | · | · | ·
CC1=CC(=O)c2c(O)ccc(O)c2C1=O | 79 | · | -11 | 90 | · | · | · | ·
Cc1ccc([N+](=O)[O-])c(OCCCN2CCCCCC2)c1 | 169* | 12 | 66* | 99 | i | 130 | 16 | 104
O=C1CC(c2ccc3c(c2)OCCO3)Oc2ccc([N+](=O)[O-])cc21 (configuration not stated) | 134* | -4 | 17 | 109 | i | 93 | -27 | 95
CCc1nc2ccccc2c(C(=O)OCC(=O)NC(=O)c2cccn2C)c1C | 72 | -4 | -18 | 67*[inhibitor] | i | 101 | 3 | 105
Cc1ccc(Nc2nc(NCCCN3CCOCC3)nc(N)c2[N+](=O)[O-])cc1C | 148* | 14 | 21 | 106 | i | 131 | 15 | 102
CC(=O)c1ccccc1NC(=O)COC(=O)C1=NN(c2ccccc2)C(=O)CC1 | · | 5 | · | · | · | · | · | ·
COc1cc2ccccc2cc1C(=O)N1CCc2ccccc21 | · | -2 | · | · | · | · | · | ·
COC(=O)c1cc(NC(=O)c2ccc(F)cc2)cc(C(=O)OC)c1 | · | 4 | 103* | 89 | i | 98 | -2 | 98
SMILES | MEKK2 WT-MEK5 | UBC13 polyUb | MEKK2mut PB1 HTS | MEKK3 PB1 HTS | Rce1 inhib | MEKK2wt confirm | MEKK2mut-MEK5 | MEKK3 confirm
COc1ccccc1C(=O)N/C(=C\c1cn(C)c2ccccc12)C(=O)NCCCn1ccnc1 | 105 | -12 | 2 | 101 | i | · | · | ·
COC(=O)CCC(=O)OC1(C)C(=O)C2=CN(CCN3CCOCC3)C(c3ccc(OC)cc3)=CC2=C(Br)C1=O (configuration not stated) | 149* | -69 | 4 | 127 | i | 100 | 0 | 100
CCn1c(SCC(=O)c2c[nH]c3ccccc23)nc2cc(S(=O)(=O)N3CCOCC3)ccc21 | 62*[inhibitor] | 2 | 3 | 96 | i | 104 | 1 | 104
Cc1nn(C)cc1-c1cc(C(=O)O)c2ccccc2n1 | 23*[inhibitor] | 14 | -3 | 65*[inhibitor] | i | 95 | -3 | 97
COC(=O)c1c(NC(=O)COC(=O)C2CCC2)sc(C)c1C | · | -2 | · | · | i | · | · | ·
CCc1ccc(NC(=O)C2CCCN2S(=O)(=O)c2ccc3c(c2)n(C)c(=O)c(=O)n3C)cc1 (configuration not stated) | 80 | -1 | -12 | 68*[inhibitor] | i | 103 | 6 | 104
c1ccc(CN2CCN(CCCNc3ccc4nnc(-c5ccccc5)n4n3)CC2)cc1 | 132 | 14 | 24* | 114 | i | 161 | 38 | 111
Cn1c(=N)n(CC(=O)c2ccc(Br)cc2)c2ccccc21 | · | 10 | · | · | i | · | · | ·
O=C(COC(=O)C1(c2cccc(F)c2)CCCC1)NCc1cccs1 | 95 | -8 | -1 | 102 | i | · | · | ·
COc1cccc(CN2CCC(C(=O)Nc3ccc(-c4cccc(C)c4)cc3)CC2)c1O | 133 | 27 | 22 | 98 | i | · | · | ·
COc1ccc2sc(-c3ccc(S(C)(=O)=O)cc3)c(C(=O)NCCCN3CCCC3=O)c2c1 | · | 26 | · | · | · | · | · | ·
N=c1n(CCN2CCCCC2)c2ccccc2n1CC(=O)c1ccc(Cl)c(Cl)c1 | 173* | 39 | 28 | 102 | i | 166 | 30 | 106
CCc1c(C)nc2cc(-c3ccc(OC)c(OC)c3)nn2c1N1CCCC1 | -1.0*[inhibitor] | 12 | -28 | 2.0*[inhibitor] | i | 106 | 0 | 109
